Measurements reported in PubChem BioAssay.
Results filed as inconclusive are left out. The source made the active and inactive calls.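 The calls were made as follows, unless noted: active = inhibition over a set limit, the all-compound mean plus 3 SD, in both replicate runs; inconclusive = over that limit in just one replicate run; inactive = at or under that limit in both runs.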

Experiments:
[1] = reducers of endogenous Her2 protein level, primary screen, SKBR3 breast tumor cells, AlphaScreen, ATP viability (AID 461;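 active = Her2 level under about 52% in both replicate screens, with viability over 70% of control, limit read from the data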;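 as to Her2 level: lower value means less Her2 protein in the cells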;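 as to viability: percent of carrier control wells set as 100% viability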); conditions: 18-24 h, measured here: SKBR3 viability, ATP luminescence, at 10 µM
[2] = target: Receptor tyrosine-protein kinase erbB-2 (Homo sapiens) (UniProt P04626); assay: as above; conditions: 18-24 h, at 10 µM, stronger effect = lower value
[3] = SK-BR-3 cell growth inhibitors, pilot screen, 24 h, human (AID 572;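 active = viability at or below 10% of carrier control in both of two separate runs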;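 also: compound exposure lasted between 18 and 24 h rather than exactly 24 h; 100% = carrier-treated control wells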); conditions: SK-BR-3 viability, CellTiter-Glo luminescence, at 10 µM, stronger effect = lower value
[4] = HUVEC growth inhibition – cell-based, human, primary screen (AID 575;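 active = viability at or below 30% in both replicate assays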;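 also: 100% = median of untreated cell wells with 0.1% DMSO on each plate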); conditions: HUVEC proliferation, CellTiter-Glo luminescence, 72 h; at 10 µM; stronger effect = lower value
[5] = growth inhibitors of H69AR lung tumor, primary screen, human, duplicate replicates (AID 580;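 active = viability at or under a set limit in both replicates, limit being median viability minus 3 SD, cut at about 48% in these data, passing the limit was not always enough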;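 also: 100% = mean luminescence of untreated wells and 0% = no signal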); conditions: H69AR lung tumor cells viability, ATP luminescence, 72 h; at 10 µM; stronger effect = lower value
[6] = reversal of MRP1-mediated doxorubicin resistance, pilot screen, H69AR cells, doxorubicin co-treatment (AID 601;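 active = viability loss from added drug above about 55%, and viability with drug at most 40%, in both replicates, limit read from the data, passing the limit was not always enough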); conditions: CellTiter-Glo, 72 h, at 10 µM; for differential viability (reversal): stronger effect = higher value
[7] = 384-well plate pilot, post-Golgi transport modulator project, inhibition of yeast transport mutant growth (AID 636; in the data active = inhibition above about 31%); conditions: absorbance 615 nm, about 18 h, stronger effect = higher value
[8] = growth suppression of yeast trafficking mutant, preliminary HTS, modulators of trafficking downstream of Golgi apparatus project, 1536-format plate, OD 615 nm (AID 637; in the data active = inhibition above about 30%); conditions: yeast transport mutant growth, absorbance 615 nm, 18 h; stronger effect = higher value
[9] = OD615 S. cerevisiae growth inhibition, permissive medium, pilot counter-assay, permissive growth control for S. cerevisiae lifespan shortening project (AID 705;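 active = growth inhibition above 25% in both replicates, a cutoff set 3 SD above the mean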); conditions: OD615, 24 h, at 10 µM, stronger effect = higher value
[10] = Restrictive medium S. cerevisiae growth inhibition, OD615, pilot screen of yeast lifespan reduction project, restrictive growth control (AID 706;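 active = growth inhibition above a set limit, 3 SD over mean compound inhibition, in both replicates, cut at about 43% in these data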;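 also: modified DeaD lifespan yeast strain shifted to restrictive glucose medium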); conditions: OD615, 48 h, at 10 µM, stronger effect = higher value
[11] = viability gain of MRP-1-high H69AR cells under doxorubicin, pilot screen, MRP-1 activator project, CellTiter-Glo, duplicate (AID 807;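 active = viability increase at or above a cutoff of the median across tested compounds plus 3 SD, cut at about 8.5% in these data, passing the limit was not always enough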;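 also: compound pretreatment 18-22 h then 72 h combined with doxorubicin; 0% = doxorubicin alone and 100% = vehicle without doxorubicin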); conditions: H69AR viability with doxorubicin, CellTiter-Glo luminescence; at 10 µM; stronger effect = higher value
[12] = growth suppression of beta-catenin knockout HCT116, pilot screen, human colon tumor cells (AID 823;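 active = cell viability at or below a set limit in both duplicate runs, the limit being the all-compound median minus 4 SD, cut at about 23% in these data, passing the limit was not always enough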;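 also: 0% = wells killed by 20 µM Hyamine and 100% = untreated DMSO cell wells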); conditions: CellTiter-Glo, 60 h, at 10 µM, stronger effect = lower value
[13] = growth suppression of PTEN-deleted HCT116, pilot screen, cell-based, HCT116 clonal line, CellTiter-Glo (AID 824;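 active = viability at or below 27.92% in each of two runs, the all-compound median minus 4 SD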;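 also: 0% = 20 µM Hyamine control and 100% = vehicle cell control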); conditions: 60 h, at 10 µM, stronger effect = lower value
[14] = inhibitors of the yeast RAM network, pilot screen, dse1pr::URA3 reporter, 5-FOA selection (AID 869);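 also: 0% = DMSO wells with no growth and 100% = 10 µM 1-NA-PP1 with full growth; RAM network block rescues cells from 5-FOA so hits raise OD615 growth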; conditions: S. cerevisiae dse1pr::URA3 5-FOA growth, OD615, 2 d; at 10 µM; stronger effect = higher value; strain carries analog-sensitive mutant Cbk1 kinase
[15] = RAM signaling pathway blockade in yeast – S. cerevisiae, Pdr1DBD-CYC8 efflux-inhibited sensitized strain, primary screen (AID 1298;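 active = RAM network inhibition above 8.4% in each of two replicates, 3 SD over the compound average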;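 also: 0% = DMSO untreated cells without growth and 100% = 10 µM 1-NA-PP1 full growth; higher means more yeast growth rescued from 5-FOA killing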); conditions: S. cerevisiae cbk1-as DSE1-URA3 strain, 5-FOA growth OD615, 2 d; at 50 µM; stronger effect = higher value
[16] = H69AR cells + 2 uM doxorubicin, measured here: viability with 2 uM doxorubicin, stronger effect = lower value
[17] = H69AR cells, compound alone cytotoxicity

Receptor tyrosine-protein kinase erbB-2 (Homo sapiens), sequence (P04626 whole entry, looked up): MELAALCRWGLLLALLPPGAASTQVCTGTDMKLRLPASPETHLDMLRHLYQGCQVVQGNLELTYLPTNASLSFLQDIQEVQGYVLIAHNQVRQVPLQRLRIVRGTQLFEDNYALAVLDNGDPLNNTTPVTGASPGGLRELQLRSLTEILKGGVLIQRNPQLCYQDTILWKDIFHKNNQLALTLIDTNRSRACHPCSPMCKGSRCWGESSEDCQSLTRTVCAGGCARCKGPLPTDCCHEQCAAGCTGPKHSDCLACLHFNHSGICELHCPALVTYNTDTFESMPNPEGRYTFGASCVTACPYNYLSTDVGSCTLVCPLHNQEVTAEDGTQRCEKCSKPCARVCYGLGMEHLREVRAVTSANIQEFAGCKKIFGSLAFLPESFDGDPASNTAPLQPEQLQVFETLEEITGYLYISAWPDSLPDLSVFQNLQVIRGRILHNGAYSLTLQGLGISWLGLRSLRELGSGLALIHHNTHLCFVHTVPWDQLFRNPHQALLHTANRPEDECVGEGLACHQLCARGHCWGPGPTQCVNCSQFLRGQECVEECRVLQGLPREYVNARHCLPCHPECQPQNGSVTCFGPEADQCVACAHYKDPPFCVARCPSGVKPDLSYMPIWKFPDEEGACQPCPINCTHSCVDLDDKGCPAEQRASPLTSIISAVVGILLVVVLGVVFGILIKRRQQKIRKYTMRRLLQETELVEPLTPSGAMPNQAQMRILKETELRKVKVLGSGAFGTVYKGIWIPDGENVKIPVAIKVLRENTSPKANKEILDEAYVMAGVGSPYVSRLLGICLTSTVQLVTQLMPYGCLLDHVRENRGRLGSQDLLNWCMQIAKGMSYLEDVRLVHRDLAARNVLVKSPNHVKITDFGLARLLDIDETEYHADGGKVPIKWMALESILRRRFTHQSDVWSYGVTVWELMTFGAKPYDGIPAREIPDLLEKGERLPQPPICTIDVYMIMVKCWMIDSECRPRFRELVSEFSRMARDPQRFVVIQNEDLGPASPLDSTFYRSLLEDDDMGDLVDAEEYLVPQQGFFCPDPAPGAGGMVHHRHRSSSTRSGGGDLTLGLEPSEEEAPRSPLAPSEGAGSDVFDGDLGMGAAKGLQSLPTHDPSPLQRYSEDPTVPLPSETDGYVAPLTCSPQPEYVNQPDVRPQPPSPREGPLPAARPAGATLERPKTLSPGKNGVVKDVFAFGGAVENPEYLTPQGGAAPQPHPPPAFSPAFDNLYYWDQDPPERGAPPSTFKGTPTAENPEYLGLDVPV

| SMILES | viability [1] | Her2 level [2] | viability [3] | viability [4] | viability [5] | differential viability (reversal) ([6]; H69AR cells + 2 uM doxorubicin) | viability [6, 16] | viability [6, 17] | inhibition [7] | inhibition [8] | growth inhibition [9] | growth inhibition [10] | viability increase [11] | viability [12] | viability [13] | inhibition [14] | RAM network inhibition [15] |
| --- | --- | --- | --- | --- | --- | --- | --- | --- | --- | --- | --- | --- | --- | --- | --- | --- | --- |
| COc1cc(NC(=O)C2CCCN2S(=O)(=O)c2cccc3cccnc23)cc(OC)c1OC (stereo not drawn) | 72% | 81% (inactive) | 72% (inactive) | 87.6% (inactive) | 82.2% (inactive) | -6.16% (inactive) | 88.3% | 82.2% | -1.67% (inactive) | 1.5% (inactive) | 0.6% (inactive) | -10.7% (inactive) | -5.34% (inactive) | 79.4% (inactive) | 79.4% (inactive) | 0.905% (inactive) | 2.32% (inactive) |
| CCN1CCN(C(=O)c2oc(=O)c3ccccc3c2-c2ccc(C)cc2)CC1 | 96% | 102% (inactive) | 96% (inactive) | 98.6% (inactive) | 96.4% (inactive) | -4.83% (inactive) | 101% | 96.4% | -3.07% (inactive) | 5.9% (inactive) | -1.38% (inactive) | -6.39% (inactive) | -3.04% (inactive) | 91.9% (inactive) | 90.5% (inactive) | 2.07% (inactive) | 1.85% (inactive) |
| c1ccc(CN2CCN(CCCNc3ccc4nnc(-c5ccccc5)n4n3)CC2)cc1 | 83% | 78.5% (inactive) | 83% (inactive) | 50.2% (inactive) | 86.3% (inactive) | 55.5% (active) | 30.8% | 86.3% | 0.13% (inactive) | -2.17% (inactive) | -8.05% (inactive) | 5.01% (inactive) | -7.78% (inactive) | 50% (inactive) | 55.5% (inactive) | 2.78% (inactive) | 3.65% (inactive) |
| Cc1ccccc1-n1c(Cn2c(=O)sc3ccccc32)nnc1SCC(N)=O | 96.5% | 94.5% (inactive) | 96.5% (inactive) | 92.3% (inactive) | 84.8% (inactive) | 6.29% (inactive) | 78.6% | 84.8% | -6.27% (inactive) | -1.97% (inactive) | -3.65% (inactive) | -3.06% (inactive) | 1.68% (inactive) | 107% (inactive) | 106% (inactive) | 0.455% (inactive) | 4.35% (inactive) |
| O=C(c1cccc(F)c1)N1CCc2ccccc21 | 96.5% | 80% (inactive) | 96.5% (inactive) | 91.2% (inactive) | 98.9% (inactive) | 3.25% (inactive) | 95.6% | 98.9% | -5.14% (inactive) | 0.98% (inactive) | -19.5% (inactive) | -20.4% (inactive) | -5.03% (inactive) | 86.3% (inactive) | 96% (inactive) | 0.88% (inactive) | 2.7% (inactive) |
| CC1=C(C(=O)OCc2ccccc2)C(c2ccco2)n2ncnc2N1 (stereo not drawn) | 98.5% | 95% (inactive) | 98.5% (inactive) | 87.1% (inactive) | 112% (inactive) | 23% (inactive) | 88.7% | 112% | -2.95% (inactive) | 2.67% (inactive) | 3.25% (inactive) | -3.8% (inactive) | -2.11% (inactive) | 92.8% (inactive) | 89% (inactive) | 0.83% (inactive) | 1.02% (inactive) |
| Cc1ccnc(NC(=O)C2CCCN(S(=O)(=O)c3cnc[nH]3)C2)c1 (stereo not drawn) | 95.5% | 104% (inactive) | 95.5% (inactive) | 94.7% (inactive) | 105% (inactive) | 8% (inactive) | 97.4% | 105% | 0.8% (inactive) | -2.79% (inactive) | 1.41% (inactive) | -5.85% (inactive) | -1.81% (inactive) | 97.3% (inactive) | 96.1% (inactive) | 0.925% (inactive) | 3.67% (inactive) |
| CN(C1CCCCC1)S(=O)(=O)c1ccc(S(=O)(=O)N2CCN(CCC#N)CC2)cc1 | 89.5% | 92.5% (inactive) | 89.5% (inactive) | 98.5% (inactive) | 103% (inactive) | 27.9% (inactive) | 74.8% | 103% | -2.27% (inactive) | 4.26% (inactive) | -11.3% (inactive) | -3.55% (inactive) | -1.47% (inactive) | 97.2% (inactive) | 91.5% (inactive) | 0.805% (inactive) | 1.41% (inactive) |
| CC(C)c1nnc(NC(=O)c2ccc(N3C(=O)CCC3=O)cc2)s1 | 91.5% | 89.5% (inactive) | 91.5% (inactive) | 100% (inactive) | 92.5% (inactive) | -1.78% (inactive) | 94.3% | 92.5% | -3.33% (inactive) | -0.67% (inactive) | -2.77% (inactive) | -18.5% (inactive) | -4.79% (inactive) | 101% (inactive) | 95.3% (inactive) | 1.46% (inactive) | 3.77% (inactive) |
